Experimental data reported in PubChem BioAssay (NCI).
About 79,000 compounds went through this panel and 15% of them were active in at least one assay; those are over-represented in the sample as a whole. Active and inactive are the calls of the source. Cut-off read from the data, not from the text of the source: active = growth inhibition above about 70%; inactive = the rest.

How the values were obtained:
[1] = NCI Yeast Anticancer Drug Screen. Data for the rad50 strain (AID 155);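 note: 0% = growth of vehicle-only cultures of the same strain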; settings: S. cerevisiae rad50 strain growth inhibition, active compounds read high
Outline: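 Vehicle-treated cultures provide the reference for the growth inhibition reported for compound-exposed, repair-deficient yeast.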

[2] = NCI Yeast Anticancer Drug Screen. Data for the mec2-1 strain (AID 157); settings: S. cerevisiae mec2-1 strain, active compounds read high
Outline: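 Compounds were applied to mec2-1 yeast cells. Their growth was then compared with that of vehicle-treated cultures to give growth inhibition.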

[3] = NCI Yeast Anticancer Drug Screen. Data for the sgs1 mgt1 strain (AID 161);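 note: 0% = growth of cultures given vehicle only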; settings: S. cerevisiae sgs1 mgt1 strain, active compounds read high
Outline: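 Compounds are added to genetically altered yeast, and growth is compared with cultures given vehicle alone to give percent inhibition.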

[4] = NCI Yeast Anticancer Drug Screen. Data for the cln2 rad14 strain (AID 165);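 note: 0% = growth equal to vehicle treated cultures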; settings: S. cerevisiae cln2 rad14 strain, active compounds read high
Outline: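 Strain: cln2 rad14 yeast, altered in cell cycle control and DNA damage repair. Read-out: growth inhibition vs vehicle.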

[5] = NCI Yeast Anticancer Drug Screen. Data for the bub3 strain (AID 167); settings: S. cerevisiae bub3 mutant strain, active compounds read high
Outline: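 Mutant yeast screening strain plus compound; vehicle-treated cultures serve as the 0% inhibition reference.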

[6] = NCI Yeast Anticancer Drug Screen. Data for the mlh1 rad18 strain (AID 175); settings: S. cerevisiae mlh1 rad18 strain growth inhibition, active compounds read high
Outline: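 A repair-deficient yeast strain is exposed to test compound, and growth is scored relative to vehicle-treated controls.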

[7] = at 5.0 µM (retest, dose inferred, filed as 0.5)
[8] = at 50.0 µM (retest, dose inferred, filed as 5.0)

Measured: growth inhibition

Nc1cccc2c1C(=O)c1ccc(Cl)cc1C2=O
active: [1]; [8] 81% | [1]; at 50.0 µM 93.7% | [2]; at 50.0 µM 71.8% | [5]; at 50.0 µM 85.4%
inactive: [1]; [7] 69% | [2]; [7] 18% | [2]; [8] 34% | [3]; [7] 4% | [3]; [8] 61% | [3]; at 50.0 µM 55% | [4]; [7] 0% | [4]; [8] 6% | [4]; at 50.0 µM -17.6% | [5]; [7] 12% | [5]; [8] 39% | [6]; [7] 15% | [6]; [8] 60% | [6]; at 50.0 µM 44.8%

CCC(CO)Nc1nc2ccc(Br)cc2c2ccccc12 (configuration not stated)
inactive: [1]; [7] 15% | [2]; [7] 4% | [2]; [8] 59% | [2]; at 50.0 µM 49.5% | [3]; [7] 5% | [4]; [7] 0% | [4]; [8] 56% | [4]; at 50.0 µM 66% | [5]; [7] 2% | [5]; at 50.0 µM 63.6% | [6]; [7] 8%
active: [1]; [8] 82% | [1]; at 50.0 µM 76% | [3]; [8] 95% | [3]; at 50.0 µM 86% | [5]; [8] 84% | [6]; [8] 96% | [6]; at 50.0 µM 93.9%

CC(=O)NCCN(C)C
inactive: [1]; [7] 2% | [1]; [8] -1% | [2]; [7] 2% | [2]; [8] -4% | [3]; [7] 6% | [3]; [8] -1% | [4]; [7] -2% | [4]; [8] -3% | [5]; [7] -3% | [5]; [8] 0% | [6]; [7] 4% | [6]; [8] 4%
active: [1]; at 50.0 µM 93.5% | [2]; at 50.0 µM 97% | [3]; at 50.0 µM 84.1% | [4]; at 50.0 µM 85.7% | [5]; at 50.0 µM 92.5% | [6]; at 50.0 µM 88.8%

COC(=O)CC1(O)c2cc(OC)c3cccc(OC)c3c2CCC1(C)C(=O)OC (configuration not stated)
active: [1]; [7] 88% | [1]; [8] 97% | [1]; at 50.0 µM 92.9% | [2]; [7] 91% | [2]; [8] 99% | [2]; at 50.0 µM 88.8% | [3]; [7] 85% | [3]; [8] 99% | [3]; at 50.0 µM 95.2% | [4]; [7] 80% | [4]; [8] 97% | [4]; at 50.0 µM 96% | [5]; [7] 83% | [5]; [8] 98% | [5]; at 50.0 µM 88.5% | [6]; [7] 92% | [6]; [8] 98% | [6]; at 50.0 µM 94.8%

CSC(=S)N/N=C\C(O)C(O)C(O)C(O)CO (configuration not stated)
active: [1]; at 50.0 µM 97.6% | [2]; at 50.0 µM 95.8% | [3]; at 50.0 µM 95.2% | [4]; at 50.0 µM 70.3% | [5]; at 50.0 µM 96.3% | [6]; at 50.0 µM 97.8%
inactive: [1]; [7] -2% | [1]; [8] 9% | [2]; [7] -2% | [2]; [8] 0% | [3]; [7] -2% | [3]; [8] 1% | [4]; [7] 0% | [4]; [8] 0% | [5]; [7] -1% | [5]; [8] -2% | [6]; [7] -2% | [6]; [8] 9%

NC(=O)C1C(=O)c2cccc3c2C1(Br)C(Br)CCC3 (configuration not stated)
active: [1]; [8] 99% | [1]; at 50.0 µM 99.2% | [2]; [8] 100% | [2]; at 50.0 µM 99.4% | [3]; [8] 100% | [3]; at 50.0 µM 99.5% | [4]; [8] 98% | [4]; at 50.0 µM 98.8% | [5]; [8] 99% | [5]; at 50.0 µM 99.2% | [6]; [8] 99% | [6]; at 50.0 µM 99.3%
inactive: [1]; [7] 12% | [2]; [7] -5% | [3]; [7] 26% | [4]; [7] 2% | [5]; [7] 7% | [6]; [7] 12%

O=[N+]([O-])c1ccc(N/N=C/c2cccnc2)cc1
inactive: [1]; [7] 20% | [1]; [8] 49% | [1]; at 50.0 µM 66.4% | [2]; [7] -5% | [2]; [8] 6% | [2]; at 50.0 µM -12.1% | [3]; [7] 1% | [3]; [8] 26% | [3]; at 50.0 µM 60.1% | [4]; [7] 3% | [4]; [8] 15% | [4]; at 50.0 µM -0.05% | [5]; [7] 3% | [5]; [8] 44% | [5]; at 50.0 µM 29.4% | [6]; [7] 9% | [6]; [8] 26% | [6]; at 50.0 µM 45.5%

Cc1ccc(N2C(=O)C(Cl)=C(Cl)C2=O)cc1
inactive: [1]; [7] 11% | [2]; [7] 12% | [3]; [7] 20% | [4]; [7] 8% | [5]; [7] 16% | [6]; [7] 14%
active: [1]; [8] 99% | [1]; at 50.0 µM 99.3% | [2]; [8] 100% | [2]; at 50.0 µM 99.4% | [3]; [8] 100% | [3]; at 50.0 µM 99.5% | [4]; [8] 99% | [4]; at 50.0 µM 98.8% | [5]; [8] 99% | [5]; at 50.0 µM 99.3% | [6]; [8] 100% | [6]; at 50.0 µM 97.5%

O=C(O)c1cc2c(cc1CC(Cc1ccc3c(c1)CCCC3)C(=O)O)CCCC2 (configuration not stated)
active: [1]; [8] 95% | [1]; at 50.0 µM 86.3% | [2]; [8] 98% | [2]; at 50.0 µM 73.3% | [3]; [8] 98% | [3]; at 50.0 µM 70.2% | [4]; [8] 96% | [4]; at 50.0 µM 74.4% | [5]; [8] 98% | [5]; at 50.0 µM 76.2% | [6]; [8] 96% | [6]; at 50.0 µM 82.5%
inactive: [1]; [7] 20% | [2]; [7] 16% | [3]; [7] 19% | [4]; [7] 9% | [5]; [7] 7% | [6]; [7] 8%
